# Test results published in PubChem BioAssay (Tox21).
# Several values for one entry are separate records, joined by “and”; a condition that tells them apart may be missing. Equal entries are not always repeated. Records with an inconclusive call do not appear. Where a call stands in place of a potency, no number is given. Where a structure was tested more than once in an assay, its records may differ in their call. Activity calls are given as the source filed them. Unless noted, the call rests on the fitted dose curve; in most records, active means well fitted curve in the direction sought with a large enough effect in the repeat runs; inconclusive means weak or mixed curves; inactive means no such curve, though single readings can be large; an effect the other way counts as inactive or inconclusive.
# What was measured:
# [1] = molecular target: Progesterone receptor (Homo sapiens) (UniProt P06401); experiment: qHTS assay to identify small molecule agonists of the progesterone receptor (PR) signaling pathway (AID 1346784; calls by dose curve; further: nearly all actives have a fitted effect of over 30% in size)
# How it was run: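 Cells (PR-UAS-bla HEK 293T, GripTite) were plated in assay medium containing 2% charcoal-stripped FBS and incubated 6 hr. Test compounds in DMSO were added for 16 hr at 37C. FRET substrate was then loaded for 2 hr at room temperature before fluorescence reading.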
# [2] = molecular target: Progesterone receptor (Homo sapiens) (UniProt P06401); experiment: qHTS assay to identify small molecule antagonists of the progesterone receptor (PR) signaling pathway (AID 1346795; active means well fitted inhibition curve with a large enough effect in the signal ratio in the repeat runs, not every such curve was filed as active; the % refers to the signal ratio)
# How it was run: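 Antagonist mode: compounds tested against 1 nM (final) promegestone stimulation in HEK293T cells expressing PR-UAS-bla reporter, 16 hr at 37C, 5% CO2; beta-lactamase activity detected via B/G FRET substrate after 2 hr at room temperature.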
# [3] = qHTS assay to identify small molecule antagonists of the progesterone receptor (PR) signaling pathway - cell viability counter screen (AID 1346798); further: series mostly up to about 92 µM; nearly all actives have a fitted effect of over 50% in size
# How it was run: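 Counter screen for cytotoxicity: viability of PR-UAS-bla HEK293T cells was measured with CellTiter-Glo luminescence following 16 hr compound exposure in the presence of R5020.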
# [4] = qHTS assay to identify small molecule agonists of the progesterone receptor (PR) signaling pathway - cell viability counter screen (AID 1346799; calls by dose curve; further: nearly all actives have a fitted effect of over 45% in size)
# How it was run: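 Cells (PR-UAS-bla HEK293T) are plated at 3,000/well in 2% charcoal-stripped FBS medium, rested 6 hr, dosed and incubated 16 hr at 37C. CellTiter-Glo is then added and luminescence measured after 30 min at room temperature.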
# [5] = qHTS assay to identify small molecule antagonists of the TGF-beta/Smad signaling pathway - cell viability counter screen (AID 1346824); further: nearly all actives have a fitted effect of over 50% in size
# How it was run: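 Cytotoxicity counter-screen run in the same wells as the beta-lactamase Smad reporter read: CellTiter-Glo luminescence after 30 min at room temperature. HEK 293T SBE-bla cells had 5 hr compound exposure at 37 C with TGF-beta1 (0.25 ng/mL stock).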
# [6] = qHTS assay to identify small molecule agonists of the TGF-beta/Smad signaling pathway - cell viability counter screen (AID 1346829); further: top concentration of the series differs between compounds; nearly all actives have a fitted effect of over 45% in size
# How it was run: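 Same-well cytotoxicity: CellTiter-Glo added after the 2 hr room-temperature beta-lactamase substrate step, luminescence measured 30 min later; cells had 5 hr of compound at 37 C.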
# [7] = qHTS assay to identify small molecule agonists of the TGF-beta/Smad signaling pathway (AID 1346859; active means well fitted activation curve with a large enough effect in the signal ratio in the repeat runs, not every such curve was filed as active; the % refers to the signal ratio; further: series mostly up to about 77 µM)
# How it was run: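 Reporter line: HEK 293T with stably integrated SBE-controlled beta-lactamase. Compound exposure lasts 5 hr at 37 C and 5% CO2; substrate loading follows for 2 hr at room temperature, with emission read at 460 and 530 nm.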
# [8] = molecular target: Thyrotropin-releasing hormone receptor (Homo sapiens) (UniProt P34981); experiment: qHTS assay to identify small molecule antagonists of the thyrotropin-releasing hormone receptor (TRHR) signaling pathway (AID 1346877; active means well fitted inhibition curve with a large enough effect in the repeat runs, not every such curve was filed as active; further: series mostly up to about 51 µM)
# How it was run: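 Cells (TRHR-HEK293) are plated and kept 18 h at 37 °C/5% CO2. A calcium-sensitive dye is added for 2 h, compound follows for 5 min at room temperature, and TRH is then given at 1 nM final.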
# [9] = molecular target: Thyrotropin-releasing hormone receptor (Homo sapiens) (UniProt P34981); experiment: qHTS assay to identify small molecule agonists of the thyrotropin-releasing hormone receptor (TRHR) signaling pathway (AID 1346891; calls by dose curve;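 further: HEK293 cells expressing TRHR with calcium dye readout; series mostly up to about 58 µM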)
# How it was run: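 Cells: TRHR-Hek293, seeded and incubated 18 h. Dye loading: 2 h at 37 °C. Compound added from DMSO stock by pin tool. Read-out: kinetic calcium fluorescence over 3 min.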
# [10] = Human pregnane X receptor (PXR) small molecule agonists, qHTS cell viability counter screen (AID 1346977); further: nearly all actives have a fitted effect of over 50% in size
# How it was run: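 Cytotoxicity counter screen run in the same wells as the PXR luciferase assay, using PXR-Luc HepG2 cells in charcoal-stripped serum medium. Viability: CellTiter-Fluor fluorescence after 24hr compound treatment.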
# [11] = Caspase-3/7 induction in HepG2 cells by small molecules, qHTS assay (AID 1346978); further: nearly all actives have a fitted effect of over 15% in size; further: potency means the concentration at half of the fitted maximal effect
# How it was run: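 Caspase-3/7 induction was measured by Caspase-Glo 3/7 luminescence (30 min, room temperature) after a 17 hr compound exposure of wild-type HepG2 cells seeded at 2,000 per well and pre-incubated 5 hr.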
# [12] = Caspase-3/7 induction in CHO-K1 cells by small molecules, qHTS cell viability counter screen (AID 1346979); further: nearly all actives have a fitted effect of over 35% in size
# How it was run: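 Cytotoxicity counter screen run in parallel with the caspase-3/7 assay: CHO-K1 cells, 16hr compound treatment at 37C, then CellTiter-Fluor for 1hr before fluorescence reading.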
# [13] = Caspase-3/7 induction in CHO-K1 cells by small molecules, qHTS assay (AID 1346980); further: nearly all actives have a fitted effect of over 15% in size
# How it was run: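 Luminescent Caspase-Glo 3/7 read (30min, room temperature) quantified apoptosis induction. Cells were wild-type CHO-K1, treated with compound for 17hr at 37 C and 5% CO2.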
# [14] = Caspase-3/7 induction in HepG2 cells by small molecules, qHTS cell viability counter screen (AID 1346981); further: series mostly up to about 92 µM; nearly all actives have a fitted effect of over 30% in size
# How it was run: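 Steps: seed 2,000 HepG2 cells per well; incubate 5 hr at 37 C; pin-add compounds in DMSO; incubate 16 hr; add CellTiter-Fluor; after 1 hr at 37 C and 5% CO2, read fluorescence.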
# [15] = molecular target: Nuclear receptor subfamily 1 group I member 2 (Homo sapiens) (UniProt O75469); experiment: Human pregnane X receptor (PXR) small molecule agonists, qHTS assay (AID 1346982); further: nearly all actives have a fitted effect of over 35% in size; further: potency means the concentration at half of the fitted maximal effect
# How it was run: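 Agonist mode qHTS: PXR-Luc HepG2 cells plated 5 hr before DMSO-dissolved compounds were pinned in, cultured 24 hr at 37 C, 5% CO2; ONE-Glo luminescence readout.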
# [16] = molecular target: Nuclear receptor subfamily 1 group I member 2 (Rattus norvegicus) (UniProt Q9R1A7); experiment: Rat pregnane X receptor (rPXR) activation by small molecules, qHTS assay (AID 1346983); conditions: rPXR luciferase reporter cells, One-Glo luminescence, 24 h; stronger effect = higher value; further: nearly all actives have a fitted effect of over 20% in size
# How it was run: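 Luminescent readout (One-Glo luciferase, 30 min room temperature) followed 24 hr compound treatment at 37 C of rPXR cells plated 2,000 per well and preincubated 5hr; qHTS format with compounds delivered in DMSO.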
# [17] = molecular target: Nuclear receptor subfamily 1 group I member 2 (Homo sapiens) (UniProt O75469); experiment: CYP3A4 induction through human pregnane X receptor (PXR) by small molecules, qHTS assay (AID 1346984); further: nearly all actives have a fitted effect of over 40% in size
# How it was run: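 Steps: seed DPX-2 cells, 5 hr at 37C; pin-transfer compounds; 24 hr at 37C; add Luciferin-IPA (3uM final), 3 hr at 37C; add One-Glo, 30 min RT; read luminescence.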
# [18] = molecular target: Nuclear receptor subfamily 1 group I member 2 (Homo sapiens) (UniProt O75469); experiment: Human pregnane X receptor (PXR) activation by small molecules, qHTS assay (AID 1346985); further: nearly all actives have a fitted effect of over 40% in size
# How it was run: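 DPX-2 cells (HepG2 co-transfected with a PXR response element and a CYP3A4-promoter luciferase construct) were seeded at 2,000 per well, rested 5 hr at 37C, then exposed to DMSO-dissolved compounds for 24 hr. Activation was read as luciferase luminescence.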
# [19] = molecular target: Cytochrome P450 2D6 (Homo sapiens) (UniProt P10635); experiment: Cytochrome P450 Family 2 Subfamily D Member 6 (CYP2D6) small molecule antagonists: luciferase reporter qHTS assay (AID 1671196); further: nearly all actives have a fitted effect of over 50% in size; further: potency means the concentration at half of the fitted maximal effect
# How it was run: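 P450-Glo format: CYP2D6 converts a proluciferin substrate to luciferin in an NADPH-driven reaction lasting 1 h at room temperature. Light output, proportional to CYP2D6 activity, reflects interference by test chemicals.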
# [20] = molecular target: Cytochrome P450 2C19 (Homo sapiens) (UniProt P33261); experiment: Cytochrome P450 Family 2 Subfamily C Member 19 (CYP2C19) small molecule antagonists: luciferase reporter qHTS assay (AID 1671197); further: nearly all actives have a fitted effect of over 65% in size; further: potency means the concentration at half of the fitted maximal effect
# How it was run: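 Quantitative high-throughput screen of the Tox21 library using CYP2C19 with proluciferin substrate. Reaction: NADPH regeneration, 37C, 1 h, after 10 min compound preincubation at room temperature. Readout: luminescence.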
# Cytochrome P450 2C19 (Homo sapiens), sequence (P33261 whole entry, looked up): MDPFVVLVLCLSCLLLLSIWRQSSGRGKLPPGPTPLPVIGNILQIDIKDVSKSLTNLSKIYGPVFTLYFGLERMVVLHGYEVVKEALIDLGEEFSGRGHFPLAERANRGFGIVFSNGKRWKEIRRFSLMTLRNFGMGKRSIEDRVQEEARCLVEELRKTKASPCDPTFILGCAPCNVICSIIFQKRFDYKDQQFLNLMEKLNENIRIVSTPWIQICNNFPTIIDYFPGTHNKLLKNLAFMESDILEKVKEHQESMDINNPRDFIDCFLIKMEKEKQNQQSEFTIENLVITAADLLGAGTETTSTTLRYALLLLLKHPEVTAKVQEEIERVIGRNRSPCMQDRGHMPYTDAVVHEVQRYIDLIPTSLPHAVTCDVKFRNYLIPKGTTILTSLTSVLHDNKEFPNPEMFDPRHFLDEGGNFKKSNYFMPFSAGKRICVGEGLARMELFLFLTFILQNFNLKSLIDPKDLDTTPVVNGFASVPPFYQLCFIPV
# Progesterone receptor (Homo sapiens), sequence (P06401 whole entry, looked up): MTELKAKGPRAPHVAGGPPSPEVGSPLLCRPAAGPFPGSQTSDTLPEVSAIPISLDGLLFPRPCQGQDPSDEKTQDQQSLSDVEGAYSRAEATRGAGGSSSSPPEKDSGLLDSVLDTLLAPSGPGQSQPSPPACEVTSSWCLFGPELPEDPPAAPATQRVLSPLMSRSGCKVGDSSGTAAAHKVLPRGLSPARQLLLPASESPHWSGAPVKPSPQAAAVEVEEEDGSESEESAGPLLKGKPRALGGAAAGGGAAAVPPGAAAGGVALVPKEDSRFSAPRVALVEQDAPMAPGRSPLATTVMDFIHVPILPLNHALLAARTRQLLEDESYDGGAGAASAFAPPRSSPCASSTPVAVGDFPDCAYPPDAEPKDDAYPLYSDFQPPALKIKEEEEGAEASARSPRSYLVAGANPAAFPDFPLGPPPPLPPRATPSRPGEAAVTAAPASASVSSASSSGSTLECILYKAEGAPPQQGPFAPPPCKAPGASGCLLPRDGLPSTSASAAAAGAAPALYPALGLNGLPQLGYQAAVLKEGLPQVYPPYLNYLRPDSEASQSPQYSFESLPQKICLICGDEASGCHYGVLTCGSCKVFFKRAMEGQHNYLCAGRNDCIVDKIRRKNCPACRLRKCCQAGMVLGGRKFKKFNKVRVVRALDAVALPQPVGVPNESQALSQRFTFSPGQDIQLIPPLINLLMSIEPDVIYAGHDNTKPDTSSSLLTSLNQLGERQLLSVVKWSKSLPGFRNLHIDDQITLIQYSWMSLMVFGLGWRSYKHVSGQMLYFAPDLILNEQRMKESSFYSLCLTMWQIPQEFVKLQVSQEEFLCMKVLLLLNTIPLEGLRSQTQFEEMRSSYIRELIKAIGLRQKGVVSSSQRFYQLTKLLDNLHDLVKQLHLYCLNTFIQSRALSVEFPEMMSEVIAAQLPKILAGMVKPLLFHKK
# Cytochrome P450 2D6 (Homo sapiens), sequence (P10635 whole entry, looked up): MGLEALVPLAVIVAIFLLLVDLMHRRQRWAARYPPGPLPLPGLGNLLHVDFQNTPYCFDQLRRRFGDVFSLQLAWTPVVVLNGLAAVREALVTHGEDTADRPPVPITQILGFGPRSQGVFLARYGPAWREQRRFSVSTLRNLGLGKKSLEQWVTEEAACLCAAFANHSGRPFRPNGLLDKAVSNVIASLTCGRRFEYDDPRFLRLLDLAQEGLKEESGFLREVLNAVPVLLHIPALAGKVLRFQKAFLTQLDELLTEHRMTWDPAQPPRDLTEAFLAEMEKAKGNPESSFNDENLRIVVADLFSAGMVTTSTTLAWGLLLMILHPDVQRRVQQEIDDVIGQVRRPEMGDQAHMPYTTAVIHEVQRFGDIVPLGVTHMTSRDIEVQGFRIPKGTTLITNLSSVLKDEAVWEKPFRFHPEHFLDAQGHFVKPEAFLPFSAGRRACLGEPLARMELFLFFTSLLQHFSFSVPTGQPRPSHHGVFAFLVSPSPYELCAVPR
# Nuclear receptor subfamily 1 group I member 2 (Rattus norvegicus), sequence (Q9R1A7 whole entry, looked up): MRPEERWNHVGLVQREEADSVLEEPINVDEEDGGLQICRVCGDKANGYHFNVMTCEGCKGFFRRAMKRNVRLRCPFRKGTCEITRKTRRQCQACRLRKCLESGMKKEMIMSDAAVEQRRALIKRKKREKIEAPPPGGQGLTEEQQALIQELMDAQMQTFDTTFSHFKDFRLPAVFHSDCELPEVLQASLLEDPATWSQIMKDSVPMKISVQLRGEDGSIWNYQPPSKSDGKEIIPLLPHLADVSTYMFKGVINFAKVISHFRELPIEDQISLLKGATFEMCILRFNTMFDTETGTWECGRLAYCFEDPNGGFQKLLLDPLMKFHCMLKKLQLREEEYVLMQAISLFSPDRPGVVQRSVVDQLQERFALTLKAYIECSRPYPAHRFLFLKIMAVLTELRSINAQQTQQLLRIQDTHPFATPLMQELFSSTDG
# Nuclear receptor subfamily 1 group I member 2 (Homo sapiens), sequence (O75469 whole entry, looked up): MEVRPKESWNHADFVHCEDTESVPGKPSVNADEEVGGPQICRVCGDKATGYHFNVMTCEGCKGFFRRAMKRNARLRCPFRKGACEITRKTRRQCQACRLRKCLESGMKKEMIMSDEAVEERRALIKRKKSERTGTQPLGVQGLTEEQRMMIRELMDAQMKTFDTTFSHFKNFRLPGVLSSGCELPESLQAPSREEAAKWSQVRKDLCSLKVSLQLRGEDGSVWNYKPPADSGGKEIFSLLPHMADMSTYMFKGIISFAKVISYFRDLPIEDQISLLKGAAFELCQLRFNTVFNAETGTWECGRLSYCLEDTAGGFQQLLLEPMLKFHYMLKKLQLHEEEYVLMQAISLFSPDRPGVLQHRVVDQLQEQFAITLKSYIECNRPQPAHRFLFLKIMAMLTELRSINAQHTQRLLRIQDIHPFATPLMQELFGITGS
# Thyrotropin-releasing hormone receptor (Homo sapiens), sequence (P34981 whole entry, looked up): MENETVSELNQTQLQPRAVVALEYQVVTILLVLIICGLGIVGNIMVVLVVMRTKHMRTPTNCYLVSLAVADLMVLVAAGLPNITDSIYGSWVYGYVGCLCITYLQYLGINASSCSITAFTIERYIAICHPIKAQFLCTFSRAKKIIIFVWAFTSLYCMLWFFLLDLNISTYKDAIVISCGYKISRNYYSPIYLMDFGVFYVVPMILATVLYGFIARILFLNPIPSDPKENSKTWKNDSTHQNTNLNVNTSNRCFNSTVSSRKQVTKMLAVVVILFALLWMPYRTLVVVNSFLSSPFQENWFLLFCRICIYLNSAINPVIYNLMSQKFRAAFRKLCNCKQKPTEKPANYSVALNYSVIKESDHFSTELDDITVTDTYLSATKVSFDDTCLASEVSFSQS
Structure (SMILES),Potency [1],outcome [2],Potency [3],Potency [4],outcome [5],Potency [6],outcome [7],outcome [8],outcome [9],Potency [10],Potency [11],Potency [12],outcome [13],Potency [14],Potency [15],max activation [16],outcome [17],Potency [18],Potency [19],Potency [20]
CC(C)[C@@H]1CC[C@@H](C)C[C@H]1O,inactive,inactive,inactive,inactive,inactive,inactive,inactive,inactive,inactive,inactive,69.5 µM (active) and inactive,inactive,inactive,inactive,31 µM (active) and inactive,-1.21% (inactive),inactive,inactive,inactive,inactive
CC(=O)Nc1nnc(S(N)(=O)=O)s1,inactive,inactive,inactive,inactive,inactive,inactive,inactive,inactive,inactive,inactive,inactive,inactive,inactive,inactive,inactive,–,–,–,inactive,inactive
O=S(=O)(O)c1ccc2cc(O)ccc2c1,inactive,inactive,inactive,inactive,inactive,inactive,inactive,inactive,inactive,inactive,inactive,inactive,inactive,inactive,inactive,–,–,–,inactive,inactive and 71.6 µM (active) and 79.6 µM (active)
CC(O)CO (stereo not given),inactive,inactive,inactive,inactive,inactive,inactive,inactive,inactive,inactive,inactive,inactive,inactive,inactive,inactive,inactive,1.42% (inactive),inactive,inactive,inactive and 1.56 µM (active),inactive
O=C(O)c1cccnc1,inactive,inactive,inactive,inactive,inactive,inactive,inactive,inactive,inactive,inactive,inactive,inactive,inactive,inactive,–,–,–,–,–,–
CCCCC1C(=O)N(c2ccccc2)N(c2ccccc2)C1=O,inactive,inactive,inactive,inactive,inactive,inactive,inactive,inactive,inactive,inactive,inactive,inactive,inactive,inactive,27.1 µM (active) and 24.3 µM (active),–,–,–,inactive,5.6 µM (active) and 25.2 µM (active)
O=C(O)CCC(=O)O,inactive,inactive,inactive,inactive,inactive,inactive,inactive,inactive,inactive,inactive,inactive,inactive,inactive,inactive,inactive,-3.42% (inactive),inactive,inactive,inactive,inactive
